The results in this text go back to PubChem BioAssay (NCATS).

Results filed as inconclusive are left out. Where a call stands in place of a potency, no number is given. Active and inactive are the calls of the source. Calls come from the whole dose curve; as a rule, active = well fitted curve in the direction sought with a large enough effect; inconclusive = small, poorly fitted or top-dose-only effect, or another doubt; inactive = no such curve, though single readings can be large; an effect the other way counts as inactive or inconclusive.

Assay [1] concerns the target Calcium and integrin-binding protein 1 (Homo sapiens) (UniProt Q99828). As to the kind of experiment: Primary qHTS for Identification of Calcium Integrin Binding Protein 1 (CIB1) Competitor (AID 1508620).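 Note: GST tagged CIB1 binding a fluorescein labelled alphaIIb integrin peptide tracer; top concentration of the series differs between compounds.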 The procedure, abridged:
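Fluorescence polarization competition: CIB1-GST (1 uM final) preincubated with compound 15 min at room temperature, then FITC-labeled alphaIIb peptide (100 nM final) added for another 15 min. Polarization read at Ex 480/Em 540.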
A general note: In qHTS, concentration-response curves come from the screen itself.

Assay [2] is described as follows: Primary qHTS for small molecule stabilizers of the endoplasmic reticulum resident proteome: Secreted ER Calcium Modulated Protein (SERCaMP) assay (AID 1508630). In a few lines: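 GLuc-SERCaMP-expressing SH-SY5Y cells, pretreated 16 h with compound, are challenged with thapsigargin to empty ER calcium stores; after 4 h, coelenterazine is added directly to the medium and luminescence is imaged.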

Chain of Calcium and integrin-binding protein 1 (Homo sapiens) (Q99828 whole entry, looked up): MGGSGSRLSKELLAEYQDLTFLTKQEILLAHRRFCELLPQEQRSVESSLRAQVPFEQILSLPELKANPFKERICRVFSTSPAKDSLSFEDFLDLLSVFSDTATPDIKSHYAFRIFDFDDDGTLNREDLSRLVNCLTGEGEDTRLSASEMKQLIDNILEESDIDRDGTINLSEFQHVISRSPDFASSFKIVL

On to `Cc1cc(CS(=O)(=O)c2ccccc2)cc(OCc2ccc(CN3CCC[C@H]3CO)cc2)c1`, for which the Potency entry in assay [1] and in assay [2] was “inactive” each time.
For the molecule `COc1ccc2c(c1)CC[C@H]1[C@@H]2CC[C@]2(C)[C@@H](NCCCCCCN3C(=O)C=CC3=O)CC[C@H]12`, the Potency result in assay [1] and in assay [2] was “inactive” each time.
In the case of `CN1C(=O)C(Cc2c[nH]c3ccccc23)NC1=S` (configuration not stated), the Potency result in assay [1] and in assay [2] was “inactive” each time.
As to `CN[C@@H]1CN(c2ccc3c(=O)c(C(=O)O)cn(-c4nccs4)c3n2)C[C@@H]1OC`, the Potency result in assay [1] and in assay [2] was “inactive” in each case.
Take `O=C(c1ccc(C=Cc2n[nH]c3ccccc23)cc1)N1CCNCC1`: the Potency entry in assay [1] and in assay [2] was “inactive” in each case.
As for `COc1ccc(-c2oc3c(CC=C(C)C)c(O)cc(O)c3c(=O)c2O)cc1`, the Potency result in assay [1] and in assay [2] was “inactive” throughout.
Turning to `O=C(O)CCC=CCC[C@@H]1[C@H](N2CCCCC2)[C@@H](O)C[C@@H]1OCc1ccc(-c2ccccc2)cc1`, the Potency entry in assay [1] and in assay [2] was “inactive” throughout.
On to `N[C@@H](CC(=O)N1CCn2c(nnc2C(F)(F)F)C1)Cc1cc(F)c(F)cc1F`, for which the Potency entry in assay [1] and in assay [2] was “inactive” in each case.
As to `CN(C)CCN(C)C(=O)c1ccc(NC(=O)Nc2ccc(-c3nc(N4CCOCC4)c4ccn(CC(F)(F)F)c4n3)cc2)cc1`, the Potency result in assay [1] and in assay [2] was “inactive” in each case.
Consider `NC(N)=Nc1nc(CSCCC(N)=NS(N)(=O)=O)cs1`, for which the Potency entry in assay [1] and in assay [2] was “inactive” in each case.
On to `C[C@@H](O)[C@H]1C(=O)N2C(C(=O)OCOC(=O)C(C)(C)C)=C(SC3CN(C4=NCCS4)C3)[C@H](C)[C@H]12`, for which the Potency result in assay [1] and in assay [2] was “inactive” throughout.
Consider `CC(C)C[C@@H](N)[C@H](O)C(=O)N[C@H](C(=O)N[C@H](C(=O)N[C@@H](CC(=O)O)C(=O)O)C(C)C)C(C)C`, for which the Potency result in assay [1] and in assay [2] was “inactive” in each case.
Take `C#CCN(C)CC1=Cc2ccccc2Oc2ccccc21`: the Potency result in assay [1] and in assay [2] was “inactive” each time.
For `CON(C)C(=O)N1N=C(c2cc(F)ccc2F)S[C@]1(CCCN)c1ccccc1`, the Potency result in assay [1] and in assay [2] was “inactive” each time.
Turning to `COc1cc([C@@H]2c3cc4c(cc3[C@@H](O[C@@H]3O[C@@H]5CO[C@@H](C)O[C@@H]5[C@H](O)[C@@H]3O)[C@H]3COC(=O)[C@H]23)OCO4)cc(OC)c1O`, the Potency entry in assay [1] and in assay [2] was “inactive” each time.
With `C[C@@H]1CC=CC=CC=CC=C[C@@H](O[C@@H]2O[C@H](C)[C@@H](O)[C@H](N)[C@H]2O)C[C@@H]2O[C@](O)(C[C@@H](O)C[C@@H]3O[C@@H]3C=CC(=O)O1)C[C@H](O)[C@@H]2C(=O)O`, the Potency result in assay [1] and in assay [2] was “inactive” each time.
As for `Nc1ncnc2c1ncn2[C@@H]1O[C@H](CO)[C@@H](O)[C@@H]1O`, the Potency entry in assay [1] and in assay [2] was “inactive” each time.
Consider `CC(C)(C)c1nc(-c2cccc(NS(=O)(=O)c3c(F)cccc3F)c2F)c(-c2ccnc(N)n2)s1`, for which the Potency entry in assay [1] and in assay [2] was “inactive” in each case.
As for `CC(C)c1onc(-c2c(Cl)cccc2Cl)c1COc1ccc(C=Cc2cccc(C(=O)O)c2)c(Cl)c1`, the Potency result in assay [1] and in assay [2] was “inactive” in each case.
For `C[C@@H]1[C@H](C)CC[C@]2(C(=O)O)CC[C@]3(C)C(=CC[C@@H]4[C@@]5(C)CC[C@H](O)C(C)(C)[C@H]5CC[C@]43C)[C@@H]12`, the Potency result in assay [1] and in assay [2] was “inactive” in each case.
`CN(C)CCOc1cc(-c2cn[nH]c2)ccc1NC(=O)C1COc2ccccc2O1` (configuration not stated): the Potency result in assay [1] and in assay [2] was “inactive” each time.
